Measurements as given in PubChem BioAssay (EPA / NIEHS).
Where “and” joins values, the source holds several entries; their conditions need not be identical. Identical values can stand only once. Records with an inconclusive call do not appear. Where a structure was tested more than once in an assay, its records may differ in their call. Calls of active or inactive are those of the source. Rule for the calls, unless noted: active = hit-call score of the fitted dose curve at least 0.9, where 1 is the maximum; inconclusive = response in the unintended direction; inactive = score below 0.9.

Key:
[1] = ATG_TGFb_CIS: Attagene CIS-FACTORIAL HepG2 Assay for human Transforming Growth Factor (TGF) (AID 2282967; active = hit-call score of the fitted dose curve at least 0.9, where 1 is the maximum; inactive = score below 0.9); settings: HepG2 Attagene CIS TGFb reporter, mRNA transcription; actives raise or lower the signal
Outline: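 HepG2 cells transiently transfected with cis-promoter-driven multiplexed reporter units; 24 h compound exposure. Reporter mRNA measured by RT-PCR, 6-FAM labeling, HpaI digestion and capillary electrophoresis; bidirectional fit versus DMSO baseline.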

[2] = ATG_VDRE_CIS: Attagene CIS-FACTORIAL HepG2 Assay for human Vitamin D Receptor Element (VDRE) (AID 2282968; active = hit-call score of the fitted dose curve at least 0.9, where 1 is the maximum; inactive = score below 0.9); settings: HepG2 VDRE cis-reporter transcription, actives raise or lower the signal
Outline: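 Transient MRTU transfection of HepG2, 24 h compound exposure. Readout: reporter transcripts via RT-PCR and capillary electrophoresis, fluorescence. Bidirectional fit vs DMSO.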

[3] = biological target: Nuclear receptor subfamily 1 group I member 3 (Homo sapiens) (UniProt Q14994); assay: ATG_CAR_TRANS: Attagene TRANS-FACTORIAL HepG2 Assay for human Constitutive Androstane Receptor (CAR) (AID 2282969); settings: HepG2 Attagene TRANS-FACTORIAL CAR reporter;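 note: activators raise reporter mRNA above DMSO so AC50 marks induction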
Nuclear receptor subfamily 1 group I member 3 (Homo sapiens), sequence (Q14994 whole entry, looked up, the tested form may be a part): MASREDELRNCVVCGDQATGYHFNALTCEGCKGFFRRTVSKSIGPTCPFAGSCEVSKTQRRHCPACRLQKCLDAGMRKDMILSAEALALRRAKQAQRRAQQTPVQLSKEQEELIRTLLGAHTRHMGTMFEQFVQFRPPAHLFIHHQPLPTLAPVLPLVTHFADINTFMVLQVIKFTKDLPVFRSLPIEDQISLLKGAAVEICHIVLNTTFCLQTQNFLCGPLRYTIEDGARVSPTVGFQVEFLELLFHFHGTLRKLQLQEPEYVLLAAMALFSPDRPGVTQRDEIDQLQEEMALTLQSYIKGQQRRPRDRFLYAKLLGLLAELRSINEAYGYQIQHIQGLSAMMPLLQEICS
Outline: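 Transiently transfected HepG2, multiplex TRANS reporters (CAR-Gal4 chimera driving GAL4-UAS reporter). 24 h dosing. Readout: reporter transcript by RT-PCR + capillary electrophoresis, fluorescence intensity; positive direction vs DMSO.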

[4] = biological target: X-box-binding protein 1 (Homo sapiens) (UniProt P17861); assay: ATG_Xbp1_CIS: Attagene CIS-FACTORIAL HepG2 Assay for human X-box Binding Protein 1 (XBP1) (AID 2282972; active = hit-call score of the fitted dose curve at least 0.9, where 1 is the maximum; inactive = score below 0.9); settings: HepG2 XBP1 cis-element reporter, Attagene multiplex; actives raise or lower the signal
X-box-binding protein 1 (Homo sapiens), sequence (P17861 whole entry, looked up): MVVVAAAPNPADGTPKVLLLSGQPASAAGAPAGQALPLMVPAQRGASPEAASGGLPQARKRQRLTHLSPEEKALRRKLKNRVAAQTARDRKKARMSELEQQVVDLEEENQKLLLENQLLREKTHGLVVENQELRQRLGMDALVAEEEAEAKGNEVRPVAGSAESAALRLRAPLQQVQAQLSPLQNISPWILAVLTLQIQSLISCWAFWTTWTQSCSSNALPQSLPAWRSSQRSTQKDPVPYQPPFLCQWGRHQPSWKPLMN
Outline: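 Human hepatoma HepG2, cis-element reporter system, 24 h treatment; mRNA quantified by RT-PCR/CE fluorescence; fit relative to DMSO.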

[5] = ATG_M_19_TRANS: Attagene TRANS-FACTORIAL HepG2 Assay for M19 Transcription Factor (Internal Marker) (AID 2282974); settings: HepG2 Attagene TRANS-FACTORIAL M19 internal marker reporter
Outline: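 Measured here: internal-marker reporter transcript from HepG2 cells transfected with MRTUs, harvested at 24 h. cDNA PCR products were 6-FAM labelled by primer extension, cut with HpaI for 2 h at 37 C, and resolved by CE.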

[6] = ATG_Hpa5_TRANS: Attagene TRANS-FACTORIAL HepG2 Assay for human GAL4-Hpa5 Hepatocyte Transcription Factor Basal Promoter (AID 2282975); settings: HepG2 Attagene GAL4-Hpa5 transcription reporter;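 note: hits are increases in reporter mRNA over DMSO baseline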
Outline: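 Gain-of-signal versus DMSO is fitted for reporter mRNA quantified by RT-PCR and capillary electrophoresis after 24 h exposure. This endpoint is an internal background marker in transiently transfected HepG2 cells carrying GAL4-UAS reporter units.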

[7] = biological target: Glucocorticoid receptor (Homo sapiens) (UniProt P04150); assay: ATG_GR_TRANS: Attagene TRANS-FACTORIAL HepG2 Assay for human Glucocorticoid Receptor (GR) (AID 2282978); settings: HepG2 Attagene TRANS GR reporter, mRNA transcription;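 note: activators score as hits since higher reporter transcript over DMSO is fitted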
Glucocorticoid receptor (Homo sapiens), sequence (P04150 whole entry, looked up, the tested form may be a part): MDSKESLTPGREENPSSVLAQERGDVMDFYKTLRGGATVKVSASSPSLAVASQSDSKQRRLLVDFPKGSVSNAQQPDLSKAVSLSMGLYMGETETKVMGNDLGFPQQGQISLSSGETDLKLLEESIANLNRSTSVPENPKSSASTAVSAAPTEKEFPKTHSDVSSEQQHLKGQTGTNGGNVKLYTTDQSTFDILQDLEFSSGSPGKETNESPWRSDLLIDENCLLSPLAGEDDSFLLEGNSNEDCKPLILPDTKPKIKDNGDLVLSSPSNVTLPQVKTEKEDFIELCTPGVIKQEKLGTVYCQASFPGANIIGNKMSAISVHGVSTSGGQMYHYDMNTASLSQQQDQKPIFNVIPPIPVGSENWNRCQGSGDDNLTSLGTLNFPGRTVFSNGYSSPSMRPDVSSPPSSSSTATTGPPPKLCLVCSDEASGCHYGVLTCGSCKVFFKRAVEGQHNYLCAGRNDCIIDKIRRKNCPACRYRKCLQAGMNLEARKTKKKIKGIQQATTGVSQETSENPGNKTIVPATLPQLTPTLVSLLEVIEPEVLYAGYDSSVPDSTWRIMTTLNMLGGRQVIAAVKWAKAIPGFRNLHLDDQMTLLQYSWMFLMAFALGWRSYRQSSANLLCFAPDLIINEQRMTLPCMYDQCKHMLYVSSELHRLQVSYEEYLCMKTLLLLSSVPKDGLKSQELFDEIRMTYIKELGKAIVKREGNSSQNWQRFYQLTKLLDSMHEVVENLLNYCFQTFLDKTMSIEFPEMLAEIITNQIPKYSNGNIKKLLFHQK
Outline: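 Measurement of GAL4-UAS-driven reporter mRNA in human HepG2 liver cells 24 h post-dosing, using RT-PCR with fluorescent labelling and capillary electrophoresis; the transfected constructs report exogenous NR-GAL4 chimera activity, fitted upward against DMSO.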

[8] = biological target: Oxysterols receptor LXR-alpha (Homo sapiens) (UniProt Q13133); assay: ATG_LXRa_TRANS: Attagene TRANS-FACTORIAL HepG2 Assay for human Liver X Receptor alpha (LXRa) (AID 2282980); settings: HepG2 Attagene TRANS reporter, LXRa transactivation
Oxysterols receptor LXR-alpha (Homo sapiens), sequence (Q13133 whole entry, looked up, the tested form may be a part): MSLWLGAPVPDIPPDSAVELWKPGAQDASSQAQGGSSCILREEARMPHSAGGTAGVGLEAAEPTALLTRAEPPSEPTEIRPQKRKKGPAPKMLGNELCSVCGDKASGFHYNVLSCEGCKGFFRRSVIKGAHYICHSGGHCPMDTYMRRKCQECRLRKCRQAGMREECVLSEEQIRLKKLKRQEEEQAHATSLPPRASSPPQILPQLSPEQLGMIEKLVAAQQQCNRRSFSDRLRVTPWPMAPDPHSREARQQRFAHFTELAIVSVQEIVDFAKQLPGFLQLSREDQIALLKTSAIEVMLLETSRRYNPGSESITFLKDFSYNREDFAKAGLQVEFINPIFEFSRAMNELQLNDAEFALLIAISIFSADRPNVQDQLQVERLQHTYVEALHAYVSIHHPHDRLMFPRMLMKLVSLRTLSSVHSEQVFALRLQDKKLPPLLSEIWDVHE
Outline: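 In this multiplexed TRANS system, compounds act on HepG2 cells carrying GAL4-UAS reporter units and a receptor-GAL4 fusion for 24 h. Induced reporter RNA is amplified, fluorescently labelled and sized by capillary electrophoresis, with DMSO as baseline.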

[9] = biological target: Oxysterols receptor LXR-beta (Homo sapiens) (UniProt P55055); assay: ATG_LXRb_TRANS: Attagene TRANS-FACTORIAL HepG2 Assay for human Liver X Receptor beta (LXRb) (AID 2282981); settings: HepG2 Attagene TRANS GAL4-LXRb reporter, mRNA
Oxysterols receptor LXR-beta (Homo sapiens), sequence (P55055 whole entry, looked up, the tested form may be a part): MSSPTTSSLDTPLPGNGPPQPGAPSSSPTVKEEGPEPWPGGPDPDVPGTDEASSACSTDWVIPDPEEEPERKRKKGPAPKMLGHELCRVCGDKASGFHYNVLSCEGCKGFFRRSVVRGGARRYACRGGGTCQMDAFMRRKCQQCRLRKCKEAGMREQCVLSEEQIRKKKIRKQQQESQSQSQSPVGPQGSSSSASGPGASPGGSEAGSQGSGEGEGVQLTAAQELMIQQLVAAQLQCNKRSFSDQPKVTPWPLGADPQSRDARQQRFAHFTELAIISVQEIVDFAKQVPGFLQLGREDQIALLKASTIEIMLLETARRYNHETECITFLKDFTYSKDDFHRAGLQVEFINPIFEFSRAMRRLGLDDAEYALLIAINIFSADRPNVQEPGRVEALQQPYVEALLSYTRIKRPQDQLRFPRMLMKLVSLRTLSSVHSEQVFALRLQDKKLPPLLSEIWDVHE
Outline: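 Readout: fluorescent reporter mRNA fragments resolved by capillary electrophoresis after RT-PCR. System: transiently transfected human HepG2, exogenous LXRb-Gal4 chimera driving GAL4-UAS reporter, 24 h dosing. Activity fitted upward against DMSO baseline.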

[10] = biological target: Hepatocyte nuclear factor 4-alpha (Homo sapiens) (UniProt P41235); assay: ATG_HNF4a_TRANS: Attagene TRANS-FACTORIAL HepG2 Assay for human Hepatocyte Nuclear Factor 4 alpha (HNF4a) (AID 2282982); settings: HepG2 HNF4a transactivation reporter, mRNA readout
Outline: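 Transient MRTU transfection of HepG2, 24 h dosing. Readout: reporter mRNA via RT-PCR + capillary electrophoresis, fluorescence; activity fit upward relative to DMSO control.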

[11] = biological target: Transcriptional activator Myb (Homo sapiens) (UniProt P10242); assay: ATG_Myb_CIS: Attagene CIS-FACTORIAL HepG2 Assay for human Myeloblastosis (Myb) Proto-Oncogene Transcription Factor (AID 2282986; active = hit-call score of the fitted dose curve at least 0.9, where 1 is the maximum; inactive = score below 0.9); settings: HepG2 Attagene CIS-FACTORIAL Myb reporter transcription; actives raise or lower the signal
Transcriptional activator Myb (Homo sapiens), sequence (P10242 whole entry, looked up): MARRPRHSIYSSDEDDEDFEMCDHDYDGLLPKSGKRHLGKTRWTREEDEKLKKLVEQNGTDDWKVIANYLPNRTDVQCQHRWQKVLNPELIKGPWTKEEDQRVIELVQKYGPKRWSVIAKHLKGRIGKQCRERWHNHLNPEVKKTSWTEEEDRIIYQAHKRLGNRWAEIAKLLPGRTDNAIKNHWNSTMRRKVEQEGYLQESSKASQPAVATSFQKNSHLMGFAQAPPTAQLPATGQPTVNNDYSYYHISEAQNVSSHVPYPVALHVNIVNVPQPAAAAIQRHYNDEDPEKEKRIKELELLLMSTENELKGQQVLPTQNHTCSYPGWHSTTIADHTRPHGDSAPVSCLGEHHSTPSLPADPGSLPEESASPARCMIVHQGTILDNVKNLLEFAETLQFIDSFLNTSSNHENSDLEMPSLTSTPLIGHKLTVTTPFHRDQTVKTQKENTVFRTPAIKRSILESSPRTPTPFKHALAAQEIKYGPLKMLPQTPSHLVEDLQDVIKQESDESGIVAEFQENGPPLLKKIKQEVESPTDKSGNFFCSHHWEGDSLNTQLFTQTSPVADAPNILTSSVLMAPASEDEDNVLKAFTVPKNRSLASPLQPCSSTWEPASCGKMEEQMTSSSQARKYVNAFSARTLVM
Outline: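 Fluorescence signals from capillary electrophoresis of RT-PCR-amplified reporter cDNA give the read-out. Cells: HepG2 transfected with multiple cis-regulated reporter units. Exposure lasts 24 hours; DMSO defines baseline for gain or loss of signal.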

[12] = biological target: Nuclear respiratory factor 1 (Homo sapiens) (UniProt Q16656); assay: ATG_NRF1_CIS: Attagene CIS-FACTORIAL HepG2 Assay for human Nuclear Respiratory Factor 1 (NRF1) Orphan Gene (AID 2282987; active = hit-call score of the fitted dose curve at least 0.9, where 1 is the maximum; inactive = score below 0.9); settings: HepG2 NRF1 cis-element reporter, Attagene multiplex; actives raise or lower the signal
Outline: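 Transcriptional reporter readout, one component of a 52-endpoint multiplexed HepG2 panel. Exposure 24 h; mRNA detected via RT-PCR and fluorescent capillary electrophoresis; fitting in both directions against DMSO.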

[13] = ATG_M_06_TRANS: Attagene TRANS-FACTORIAL HepG2 Assay for M06 Transcription Factor (Internal Marker) (AID 2282983); settings: HepG2 Attagene TRANS M06 internal marker reporter
Outline: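 Multi-reporter-transfected HepG2, 24 h treatment; reporter transcripts quantified via RT-PCR, primer-extension labelling and CE. DMSO-normalized gain-of-signal fit.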

[14] = ATG_GAL4_TRANS: Attagene TRANS-FACTORIAL HepG2 Assay for GAL4 (Internal Marker) (AID 2282976); settings: HepG2 Attagene TRANS GAL4 internal marker reporter
Outline: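 Liver HepG2 line bearing multiplexed GAL4-UAS reporter constructs; 24 h chemical treatment. Transcripts were quantified as fluorescent fragments on capillary electrophoresis after RT-PCR and HpaI cut, with activity fitted upward from DMSO.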

[15] = biological target: Nuclear receptor subfamily 4 group A member 2 (Homo sapiens) (UniProt P43354); assay: ATG_NURR1_TRANS: Attagene TRANS-FACTORIAL HepG2 Assay for human Nuclear Receptor Related Protein 1 (NURR1) (AID 2282985); settings: HepG2 Attagene TRANS reporter, mRNA readout
Nuclear receptor subfamily 4 group A member 2 (Homo sapiens), sequence (P43354 whole entry, looked up, the tested form may be a part): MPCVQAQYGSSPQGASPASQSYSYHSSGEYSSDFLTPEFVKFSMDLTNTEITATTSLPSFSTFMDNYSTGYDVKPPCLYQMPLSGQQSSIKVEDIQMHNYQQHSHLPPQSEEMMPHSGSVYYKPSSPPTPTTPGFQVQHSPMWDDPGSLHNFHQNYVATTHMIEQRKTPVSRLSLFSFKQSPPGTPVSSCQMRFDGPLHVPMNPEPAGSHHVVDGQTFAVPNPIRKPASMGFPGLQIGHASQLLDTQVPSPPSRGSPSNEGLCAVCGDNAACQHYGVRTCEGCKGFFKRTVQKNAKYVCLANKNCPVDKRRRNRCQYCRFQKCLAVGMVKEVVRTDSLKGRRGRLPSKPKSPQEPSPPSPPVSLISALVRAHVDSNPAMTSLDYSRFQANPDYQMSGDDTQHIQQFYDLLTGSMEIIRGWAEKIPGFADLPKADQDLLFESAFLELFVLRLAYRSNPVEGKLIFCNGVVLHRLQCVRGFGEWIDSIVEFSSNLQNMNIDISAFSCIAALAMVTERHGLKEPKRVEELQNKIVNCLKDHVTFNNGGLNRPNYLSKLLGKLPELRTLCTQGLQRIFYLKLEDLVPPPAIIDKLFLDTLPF
Outline: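 Read-out: reporter mRNA induction by RT-PCR plus capillary electrophoresis with fluorescence detection, after 24 h dosing of transfected HepG2 cells. Exogenous NR-Gal4 chimera activity drives GAL4-UAS reporter; activity fitted upward versus DMSO.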

[16] = biological target: Estrogen receptor (Homo sapiens) (UniProt P03372); assay: ATG_ERa_TRANS: Attagene TRANS-FACTORIAL HepG2 Assay for human Estrogen Receptor alpha (ERa) (AID 2282970); settings: HepG2 Attagene TRANS ERa GAL4 reporter, mRNA
Estrogen receptor (Homo sapiens), sequence (P03372 whole entry, looked up, the tested form may be a part): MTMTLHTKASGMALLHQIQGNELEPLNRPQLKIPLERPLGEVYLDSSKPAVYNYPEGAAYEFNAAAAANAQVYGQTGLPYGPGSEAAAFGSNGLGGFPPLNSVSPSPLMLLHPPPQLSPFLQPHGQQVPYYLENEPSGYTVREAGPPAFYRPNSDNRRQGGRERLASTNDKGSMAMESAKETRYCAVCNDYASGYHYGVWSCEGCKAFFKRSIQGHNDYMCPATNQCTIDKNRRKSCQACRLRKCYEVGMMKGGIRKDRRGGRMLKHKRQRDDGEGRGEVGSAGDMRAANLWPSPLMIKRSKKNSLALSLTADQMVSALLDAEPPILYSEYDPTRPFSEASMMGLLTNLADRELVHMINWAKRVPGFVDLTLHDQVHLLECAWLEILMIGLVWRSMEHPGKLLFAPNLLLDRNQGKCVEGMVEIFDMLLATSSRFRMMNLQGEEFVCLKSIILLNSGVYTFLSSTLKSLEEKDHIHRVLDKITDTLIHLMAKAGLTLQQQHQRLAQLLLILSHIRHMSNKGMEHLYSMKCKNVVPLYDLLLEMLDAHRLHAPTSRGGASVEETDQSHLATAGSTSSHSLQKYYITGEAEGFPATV
Outline: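 Signal derives from fluorescence of labelled reporter PCR fragments separated by capillary electrophoresis. HepG2 cells transiently carrying multiple GAL4-UAS reporter units were treated 24 hours, and induction above DMSO baseline was fitted as activity.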

[17] = biological target: Bile acid receptor (Homo sapiens) (UniProt Q96RI1); assay: ATG_FXR_TRANS: Attagene TRANS-FACTORIAL HepG2 Assay for Farnesoid X Receptor (FXR) (AID 2282979); settings: HepG2 Attagene TRANS FXR-GAL4 reporter transcription;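 note: hits raise reporter mRNA above DMSO so AC50 marks FXR activation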
Bile acid receptor (Homo sapiens), sequence (Q96RI1 whole entry, looked up, the tested form may be a part): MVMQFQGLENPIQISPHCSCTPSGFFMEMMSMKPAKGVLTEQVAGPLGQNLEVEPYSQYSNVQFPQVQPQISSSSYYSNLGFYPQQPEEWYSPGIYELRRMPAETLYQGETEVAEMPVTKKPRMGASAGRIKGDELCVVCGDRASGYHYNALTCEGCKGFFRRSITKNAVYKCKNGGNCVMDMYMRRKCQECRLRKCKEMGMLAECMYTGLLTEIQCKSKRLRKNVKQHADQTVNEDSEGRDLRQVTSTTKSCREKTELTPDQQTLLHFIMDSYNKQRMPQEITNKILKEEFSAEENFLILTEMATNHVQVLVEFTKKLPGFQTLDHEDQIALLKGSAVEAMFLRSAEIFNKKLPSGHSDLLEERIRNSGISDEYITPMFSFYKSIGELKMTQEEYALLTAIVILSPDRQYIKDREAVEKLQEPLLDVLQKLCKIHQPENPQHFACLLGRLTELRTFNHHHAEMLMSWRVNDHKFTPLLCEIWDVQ
Outline: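 After 24 h chemical treatment of transfected HepG2 cells, GAL4-UAS reporter transcripts driven by an exogenous FXR-GAL4 fusion were measured by RT-PCR and capillary electrophoresis. Increases over DMSO were fitted.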

[18] = ATG_M_32_TRANS: Attagene TRANS-FACTORIAL HepG2 Assay for M32 Transcription Factor (Internal Marker) (AID 2282984); settings: HepG2 Attagene TRANS M32 internal marker reporter;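 note: transcript level of a background control reporter unit measured by RT-PCR and capillary electrophoresis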
Outline: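 Read-out: fluorescent reporter cDNA fragments resolved by capillary electrophoresis after RT-PCR of total RNA. Transfected HepG2 cells were exposed to chemical for 24 h. Activity scored in the positive direction relative to DMSO.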

Measured: AC50

CCOC(=O)[C@H](C)Oc1ccc(Oc2nc3ccc(Cl)cc3o2)cc1
active: [9] 50 µM
not listed: [13] | [14] | [15] | [16] | [17] | [18]
inactive: all other assays above

S=C([S-])NCCNC(=S)[S-].[Mn+2]
not listed: [3] | [14] | [15] | [16] | [17] | [18]
inactive: all other assays above

CC(C)(C)[C@@H](O)[C@@H](Cc1ccc(Cl)cc1)n1cncn1
inactive: [1] | [4] | [8] | [9] | [10] | [13] | [11] | [12]
active: [2] 14 µM

CC(=O)[C@H]1CC[C@H]2[C@@H]3CCC4=CC(=O)CC[C@]4(C)[C@H]3CC[C@]12C
active: [2] 26.5 µM [middle of 4 runs] | [14] 158 µM
inactive: [1] | [4] | [5] | [14] | [8] | [9] | [13] | [15] | [11] | [12]

C[C@]12C[C@H](O)[C@H]3[C@@H](CCC4=CC(=O)CC[C@@]43C)[C@@H]1CC[C@@H]2C(=O)CO
inactive: [1] | [16] | [4] | [5] | [17] | [8] | [9] | [13] | [18] | [15] | [11] | [12]
active: [16] 100 µM and 49.6 µM | [7] 129 nM [middle of 4 runs]

COC(=O)CSc1cc(N=c2sc(=O)n3n2CCCC3)c(F)cc1Cl
not listed: [3] | [5] | [10] | [14] | [15] | [16] | [18]
inactive: all other assays above

N[C@@H](Cc1cc(I)c(Oc2ccc(O)c(I)c2)c(I)c1)C(=O)O
active: [15] 25.8 µM
inactive: [1] | [2] | [3] | [4] | [5] | [14] | [7] | [8] | [9] | [10] | [13] | [15] | [11] | [12]
